Assay outcomes as filed in PubChem BioAssay.
In the library only some 2.3% were active in any assay of this set; here they are far more common.
M1 ag parental = counter-screen for M1 agonists: effect in parental CHO-K1 cells; 0.48% of 360,000 active; activation, % at 3 µM; Fluo-8 calcium fluorescence; scaled to maximal ATP response, vehicle zero; AID 602248; in the data active means activation above about 15%;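 further: untransfected CHO-K1 host cells lacking M1 receptor as counterscreen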
CHO-K1 Ca antag = counter-screen for M1 antagonists: effect in parental CHO-K1 cells; inhibition, % at 3 µM; 0.6% of 360,000 active; AID 602250; ATP-induced calcium, Fluo-8 fluorescence;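 active means inhibition above a per-plate cutoff, the plate's mean sample inhibition plus 3 SD, cut at about 24% in these data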;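 further: 0% = DMSO plus EC80 ATP and 100% = DMSO alone without ATP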
CHO-K1 Ca PAM = counter-screen for M1 PAMs: effect in parental CHO-K1 cells; 0.02% of 360,000 active; ATP EC20, Fluo-8 calcium fluorescence; 0% at ATP EC20, 100% at ATP max; activation, % at 3 µM;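 active means activation above the run cutoff, the mean activation of all test compounds plus 3 SD, cut at about 40% in these data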;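 further: peak over basal fluorescence ratio in a 140 s read after ATP addition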
CHRM1 antagonist = antagonists of human M1 muscarinic receptor | inhibition, % at 3 µM | P11229 | CHO-K1 hM1, Fluo-8 calcium fluorescence, ACh EC80 antagonist | AID 588852 | 1.3% of 360,000 active;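 active means percent inhibition above its own plate's cutoff, namely the mean of that plate's compound wells plus 3 SD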;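 further: peak over basal fluorescence ratio during 140 s after agonist addition; 0% = ACh EC80 plus DMSO and 100% = DMSO alone without agonist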
Target sequence (P11229 whole entry, looked up): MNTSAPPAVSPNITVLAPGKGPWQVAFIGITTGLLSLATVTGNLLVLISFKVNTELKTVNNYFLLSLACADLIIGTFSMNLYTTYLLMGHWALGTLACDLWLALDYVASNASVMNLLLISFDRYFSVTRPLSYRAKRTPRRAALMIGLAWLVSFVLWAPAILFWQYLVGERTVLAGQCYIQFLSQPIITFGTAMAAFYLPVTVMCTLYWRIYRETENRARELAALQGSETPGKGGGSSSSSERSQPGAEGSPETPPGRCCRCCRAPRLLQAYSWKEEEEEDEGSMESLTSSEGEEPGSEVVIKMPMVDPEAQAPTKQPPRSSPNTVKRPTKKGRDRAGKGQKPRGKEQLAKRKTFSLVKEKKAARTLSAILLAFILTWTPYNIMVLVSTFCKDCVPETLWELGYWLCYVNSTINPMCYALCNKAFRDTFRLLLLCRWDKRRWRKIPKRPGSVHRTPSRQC
M1 PAM = positive allosteric modulators of human M1 muscarinic receptor; P11229; CHO-K1 hM1, Fluo-8 calcium fluorescence, ACh EC20; 0% = ACh EC20, 100% = maximal ACh; activation, % at 3 µM; 0.088% of 360,000 active; in the data active means activation above about 19%, passing the limit was not always enough
CHRM1 agonist = activates human CHRM1 receptor; P11229; CHO-K1 hM1, Fluo-8 calcium fluorescence, agonist mode; 0% DMSO, 100% acetylcholine EC100; activation, % at 3 µM; 0.33% of 360,000 active;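 active means activation above the run's mean compound activation plus 3 SD, cut at about 16% in these data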;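 further: peak over basal fluorescence ratio within a 140 s kinetic read after compound addition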
Starred values were filed as active, the others as inactive.

For COC(=O)c1ccsc1NC(=O)CN1CCN(c2ccc(F)cc2)CC1 the results were M1 ag parental 2, CHO-K1 Ca antag -14, CHO-K1 Ca PAM 13, CHRM1 antagonist -23, M1 PAM 1 and CHRM1 agonist -2.
CCOC(=O)C(=NO)C1=CSC2=NNC(C)(C)N12 was read as M1 ag parental 1, CHO-K1 Ca antag -7, CHO-K1 Ca PAM 21, CHRM1 antagonist -18, M1 PAM 11 and CHRM1 agonist 1.
Cc1nn(C)cc1CNC(=O)c1cc2n(n1)C(C(F)(F)F)CC(c1cccs1)N2 (centres undefined) was read as M1 ag parental 3, CHO-K1 Ca antag -5, CHO-K1 Ca PAM -14, CHRM1 antagonist 23*, M1 PAM -17 and CHRM1 agonist -3.
For CC(C)N(C(=O)COC(=O)c1cccnc1Cl)c1ccccc1 the results were M1 ag parental 2, CHO-K1 Ca antag -11, CHO-K1 Ca PAM 5, CHRM1 antagonist -38, M1 PAM 32* and CHRM1 agonist 1.
For COc1ccc(CNc2ncnc3cc(Cl)ccc23)cc1OC the results were M1 ag parental 11, CHO-K1 Ca antag -2, CHO-K1 Ca PAM 2, CHRM1 antagonist 9, M1 PAM -3 and CHRM1 agonist -1.
For CCOC(=O)c1sc(NC(=O)COC(=O)C(CCSC)NC(C)=O)nc1C (centres undefined) the results were M1 ag parental 0, CHO-K1 Ca antag 6, CHO-K1 Ca PAM 15, CHRM1 antagonist -7, M1 PAM 5 and CHRM1 agonist -8.
O=C(NCCCN1CCC(Cc2ccccc2)CC1)C1CC(=O)N(C2CCCC2)C1 (centres undefined) was read as M1 ag parental 0, CHO-K1 Ca antag 5, CHO-K1 Ca PAM 1, CHRM1 antagonist 33*, M1 PAM -22 and CHRM1 agonist -12.
`O=c1[nH]nc(Sc2ccccc2)c(=S)[nH]1` gave M1 ag parental 0, CHO-K1 Ca antag -19, CHO-K1 Ca PAM 18, CHRM1 antagonist -4, M1 PAM -1 and CHRM1 agonist -2.
For COc1ccc(C2CC(=O)Oc3c(C(C)C)ccc(C)c32)cc1 (centres undefined) the results were M1 ag parental 5, CHO-K1 Ca antag 8, CHO-K1 Ca PAM 12, CHRM1 antagonist -14, M1 PAM 12 and CHRM1 agonist 18*.
For COc1ccc2nc(C)cc(Sc3nc4ccccc4s3)c2c1 the results were M1 ag parental 29*, CHO-K1 Ca antag -1, CHO-K1 Ca PAM 11, CHRM1 antagonist 11, M1 PAM -4 and CHRM1 agonist 1.
For CCc1ccc2[nH]c(O)c(N=Nc3nc(-c4ccccc4)cs3)c2c1 the results were M1 ag parental 1, CHO-K1 Ca antag -14, CHO-K1 Ca PAM 26, CHRM1 antagonist 7, M1 PAM -3 and CHRM1 agonist 20*.
Cc1onc(-c2ccccc2)c1C(=O)NNC(=S)NC(=O)c1ccc(Br)cc1 was read as M1 ag parental 65*, CHO-K1 Ca antag -8, CHO-K1 Ca PAM -12, CHRM1 antagonist 7, M1 PAM -18 and CHRM1 agonist 75*.
For Cc1[nH][nH]c(=O)c1C=NCc1cccnc1 the results were M1 ag parental 1, CHO-K1 Ca antag 4, CHO-K1 Ca PAM 20, CHRM1 antagonist 3, M1 PAM 5 and CHRM1 agonist -4.
Screening Clc1ccc(-c2cn(-c3ccccc3)c3[n+]2CCS3)cc1 returned M1 ag parental 0, CHO-K1 Ca antag -11, CHO-K1 Ca PAM 25, CHRM1 antagonist 58*, M1 PAM -33 and CHRM1 agonist -13.
`COC(=O)c1ccc(Oc2nc(C(N)=O)cc(-c3ccccc3)n2)cc1` gave M1 ag parental 0, CHO-K1 Ca antag 11, CHO-K1 Ca PAM -5, CHRM1 antagonist 8, M1 PAM -1 and CHRM1 agonist -3.
`O=C(NCc1cccnc1)c1ccc(NC(=O)c2cccc([N+](=O)[O-])c2)cc1` gave M1 ag parental 1, CHO-K1 Ca antag -8, CHO-K1 Ca PAM 11, CHRM1 antagonist -2, M1 PAM 7 and CHRM1 agonist -2.
`CC(=O)N=c1n(C)c2ccccc2n1CCOc1ccccc1` gave M1 ag parental 0, CHO-K1 Ca antag -14, CHO-K1 Ca PAM 15, CHRM1 antagonist -1, M1 PAM 5 and CHRM1 agonist -3.
Screening Cc1ccc[n+](CC(=O)c2cc3ccccc3oc2=O)c1 returned M1 ag parental 2, CHO-K1 Ca antag -16, CHO-K1 Ca PAM 21, CHRM1 antagonist 90*, M1 PAM -35 and CHRM1 agonist -11.
